Source: PubChem BioAssay (Tox21)
Inconclusive results are not listed. Where a call stands in place of a potency, no number is given. Active and inactive are the calls of the source. The call rests on the fitted dose curve; in most records, active means well fitted cell-killing curve with a large enough effect in the repeat runs; inconclusive means weak or mixed curves, or effect the other way; inactive means flat fitted curve, though single readings scatter. Where a SMILES comes first, the peptide text is derived from it.

Experiment: qHTS RealTime-Glo MT Cell Viability Assay in HEK293 cells - 32 hour (AID 1224868); further: top concentration of the series differs between compounds; nearly all actives have a fitted effect of over 50% in size
Conditions: RealTime-Glo luminescence; series mostly up to 76.8 µM
Source text: National Center for Advancing Translational Sciences [NCATS]
NIH Chemical Genomics Center [NCGC]
U.S. Environmental Protection Agency [EPA]
National Institutes of Environmental Health Sciences [NIEHS]
National Toxicology Program [NTP]
U.S. Food and Drug Administration [FDA]
Measure of cell viability is critical in the cell-base assay. Analysis of cell viability is necessary for the characterization of cell responses to cytotoxic drugs and environmental stress. A RealTime-Glo MT Cell Viability Assay to monitor cell viability in real time of continues cell culture during 40 hours of compound treatment was used to screen Tox21 10K library compounds in Hek293 cells. The RealTime-Glo MT Cell Viability Assay is a nonlytic, homogeneous, bioluminescent method to measure cell viability in real time using a simple, plate-based method. The assay involves adding NanoLuc luciferase and a cell-permeant prosubstrate to cells in culture. Viable cells reduce the proprietary prosubstrate to generate a substrate for NanoLuc luciferase. This substrate diffuses from cells into the surrounding culture medium, where it is rapidly used by the NanoLuc Enzyme to produce a luminescent signal. The signal correlates with the number of viable cells, making the assay well suited for cytotoxicity studies.
Tox21 Assay Protocol Summary:
The mixture of Hek293 cell suspension and reagents were dispensed at 600cells/6 ul/well in 1536-well tissue culture treated black solid bottom plates using a Multidrop dispenser. After the assay plates were incubated at a 37 C/5% CO2 incubator for 5 hours, 23 nL of compounds dissolved in DMSO, positive and negative controls was transferred to the assay plate by a pintool work station. The plates were incubated at 37 C for 40 hours. The luminescence intensity were measured at 0h, 8h, 16h, 24h, 32h and 40h time points using ViewLux plate reader during compound treatment.

Row | Structure (SMILES) | Potency | activity change, negative = cytotoxic
1 | Cc1ccc(N)cc1S(=O)(=O)O | inactive | –
2 | CC(CO)(CO)CO | inactive | –
3 | CC(C)(C)NC[C@H](O)COc1cccc2c1CCCC2=O | inactive | –
4 | OCCN1CCOCC1 | inactive | –
5 | CC1CCc2c(N3CCC(O)CC3)c(F)cc3c(=O)c(C(=O)O)cn1c23 (stereo not given) | inactive | –
6 | Cc1ccccc1C(N)=O | inactive | –
7 | CC(=O)N[C@@H](CO)C(=O)N[C@@H](CC(=O)O)C(=O)N[C@@H](CCCCN)C(=O)N1CCC[C@H]1C(=O)O (Ac-SDKP-OH) | inactive | –
8 | C[Si]1(C)O[Si](C)(C)O[Si](C)(C)O[Si](C)(C)O[Si](C)(C)O1 | inactive | –
9 | CC(C)[C@H]1CC[C@H](C)C[C@@H]1O | inactive | –
10 | O=C(O)CSCC(=O)NC1CCSC1=O (stereo not given) | inactive | –
11 | C=CCCCCCCCCC(=O)OCCCC | inactive | –
12 | Cn1nnc2c(C(N)=O)ncn2c1=O | inactive | –
13 | CN(C)CCOC(=O)C(c1ccccc1)C1(O)CCCC1 (stereo not given) | inactive | –
14 | CC(=O)CC(=O)Nc1ccc(C)cc1C | inactive | –
15 | c1ccc2c(CC3=NCCN3)cccc2c1 | inactive | –
16 | CC(S)C(C)S (stereo not given) | inactive | –
17 | C[C@]12CCC(=O)C=C1CC[C@H]1[C@@H]3CC[C@](O)(C(=O)CO)[C@@]3(C)C[C@H](O)[C@@]12F | inactive | –
18 | OCC(O)CN1CCN(c2ccccc2)CC1 (stereo not given) | inactive | –
19 | CCC(C)OC(C)CC (stereo not given) | inactive | –
20 | CC(=O)CCc1ccc(OC(C)=O)cc1 | inactive | –

Row | Structure (SMILES) | Potency | activity change, negative = cytotoxic
21 | CN(C)CCN(C)CCO | inactive | –
22 | O=C(Cl)c1ccccc1[N+](=O)[O-] | inactive | –
23 | C=C(C)[C@@H]1CC=C(C)C(=O)C1 | inactive | –
24 | O=C1NC(c2ccccc2)(c2ccccc2)C(=O)N1COP(=O)(O)O | inactive | –
25 | COC(=O)CCCCC(=O)O | inactive | –
26 | CCO | inactive | –
27 | CC(C)CCOC(=O)c1ccccc1 | inactive | –
28 | CCCCCCCCCCCCCCCCCCOCCO | – | -2.29% [at 15.8 µM] (inactive)
29 | O=C(Cn1ccnc1[N+](=O)[O-])NCc1ccccc1 | inactive | –
30 | Cc1cc(-c2ccccc2)nnc1NCCN1CCOCC1 | inactive | –
31 | CCNC(=O)NCc1cccc(Cl)c1 | inactive | –
32 | CC(C)C1OCCN1CCOC(=O)NCCCCCCNC(=O)OCCN1CCOC1C(C)C (stereo not given) | inactive | –
33 | CN(C)CCCCl | inactive | –
34 | CCC/C=C(\C=O)CC | inactive | –
35 | CC1=NN(c2ccc(S(=O)(=O)O)cc2)C(=O)C1 | inactive | –
36 | COC(=O)/C=C\C(=O)O | inactive | –
37 | COP(=O)(O)OP(=O)(O)OC | inactive | –
38 | OC[C@H]1O[C@@H](O[C@@H]2[C@@H](CO)O[C@](O)(CO)[C@H]2O)[C@H](O)[C@@H](O)[C@H]1O | inactive | –
39 | C#CCN[C@@H]1CCc2ccccc21 | inactive | –
40 | C=CC/C=C/C | inactive | –
